Test [1] has as its system TRPC4 beta (transient receptor potential cation channel C4), mouse. Kind of test: TRPC4 cation channel opening, retest – cell-based, Fluo4 calcium, HEK293 TRPC4beta/mu-opioid, duplicates, 10 µM, confirmation (AID 2426;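 active means fluorescence ratio normalized to control raised more than 50% in primary screen plus both repeat runs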). The settings on record: Fluo4 calcium fluorescence, at 10 µM; hits give high values.
Test [2] deals with transient receptor potential cation channel C4 beta (TRPC4), mouse. As to the kind of experiment: TRPC4 cation channel opening, second retest – cell-based, second round, Fluo4, HEK293 TRPC4beta/mu-opioid, 1 µM, confirmation (AID 2461;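 active means primary screen active and over 50% activation in each of two duplicate runs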). The note with it: Fluo4 calcium fluorescence, at 1 µM; hits give high values.
The subject of test [3] is TRPC4 (transient receptor potential cation channel C4 beta), mouse. Kind of test: potentiation of DAMGO EC20 TRPC4 response – cell-based, second round, Fluo-4, HEK293 TRPC4beta/mu-opioid, 1 µM, confirmation (AID 2554;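 active means primary screen hit whose fluorescence ratio, in both repeats, exceeds the weak agonist control mean by 3 SD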). The note with it: DAMGO EC20, Fluo-4 calcium flux, at 1 µM; hits give high values.
Test [4] deals with TRPC4 beta (transient receptor potential cation channel C4), mouse. Kind of test: potentiation of DAMGO EC20 TRPC4 response – cell-based, Fluo-4, HEK293 TRPC4beta/mu-opioid, confirmation (AID 2555;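 active means primary screen hit whose calcium fluorescence ratio, in both repeats, exceeds the weak agonist control mean by 3 SD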). The note with it: DAMGO EC20, Fluo-4 calcium flux, at 10 µM; hits give high values.
Test [5] has as its target Short transient receptor potential channel 4 (Mus musculus) (UniProt Q9QUQ5). As to the kind of experiment: blockers of DAMGO-evoked TRPC4 calcium flux – cell-based, Fluo4, HEK293 TRPC4beta/mu-opioid, confirmation (AID 2636;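 active means calcium signal cut by more than 3 SD below the full-agonist control yet still positive, in both repeats and the earlier primary screen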). The note with it: at 10 µM; hits give high values.
For test [6] the target is unchanged. Kind of test: blockers of DAMGO-evoked TRPC4 calcium flux – cell-based, second round, Fluo4, HEK293 TRPC4beta/mu-opioid, 1 µM, confirmation (AID 2637;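 active means calcium signal ratio cut to more than 3 SD under the fully stimulated control mean yet still positive, in both repeats and the primary screen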;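 on inhibition: percent of integrated ratio relative to wells lacking test compound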). The settings on record: at 1 µM; hits give high values.
Test [7] has the same target. Kind of test: calcium entry via TRPC4 opening agents – cell-based, HEK293 TRPC4/mu-opioid, Fluo-4 calcium, dose response (AID 434937;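 active means primary screen activator hit with a dose response curve and TRPC4 channel activation at any tested dose; inactive means no activation, no dose response, or not a primary hit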).
Test [8] has the same target. As to the kind of experiment: potentiation of DAMGO-evoked TRPC4 calcium signal – cell-based, HEK293 TRPC4/mu-opioid, Fluo-4 calcium, EC20 DAMGO, dose response (AID 434941).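 Further: calcium entry triggered by an EC20 dose of DAMGO at the co-expressed mu-opioid receptor.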
Test [9] addresses Short transient receptor potential channel 6 (Mus musculus) (UniProt Q61143). Kind of test: TRPC6 blockade by TRPC4 inhibitor hits – cell-based, HEK293, membrane potential dye, duplicate, selectivity assay for TRPC4 inhibitor project, confirmation (AID 434948;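 active means active in primary screen and both duplicates, each dropping signal beyond three positive-control SD with fluorescence still positive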). The note with it: HEK293 TRPC6, membrane potential dye fluorescence, at 10 µM, stimulated with maximal-effect acetylcholine; hits give high values.

The target is the same in test [10]. As to the kind of experiment: TRPC6 opening by TRPC4 activator hits – cell-based, HEK293, membrane potential dye, duplicate, selectivity assay for TRPC4 activator project, confirmation (AID 434950;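 active means membrane potential signal rise above negative control mean plus 3 SD in both duplicates, also active in the earlier TRPC4 screen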). The settings on record: HEK293 TRPC6, membrane potential fluorescence, at 10 µM; activation: hits give high values; outcome: activation.
Test [11] has the same target. As to the kind of experiment: positive modulators of mouse TRPC6 channel – HEK293 cells, membrane potential dye, duplicate, selectivity assay for TRPC4 potentiator project, confirmation (AID 434952;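 active means compound raising the membrane signal above positive-control mean plus 3 SD in both repeats, and a primary screen hit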). The settings on record: HEK293 TRPC6, membrane potential dye fluorescence, at 10 µM, maximal acetylcholine added after compound; hits give high values.
The target in test [12] is Short transient receptor potential channel 4 (Mus musculus) (UniProt Q9QUQ5). Kind of test: calcium flux activators in TRPC4/5HT1a cells, counter-screen for TRPC4 activator project, cell-based, second counter screen, HEK293 TRPC4/5HT1a, Fluo-4 (AID 434977;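 active means calcium signal rise above buffer-control mean plus 5 SD in both duplicates, and also a hit in the primary screen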). The settings on record: Fluo-4 calcium flux, at 10 µM; hits give high values.
Test [13] in a line: serotonin-gated TRPC4 signal block – cell-based, second counter screen, HEK293 TRPC4/5HT1a, Fluo-4, counter-screen for TRPC4 inhibitor project, confirmation (AID 434978;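 active means primary screen active whose calcium signal fell more than 3 SD beyond the full-serotonin control mean in both duplicate plates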;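 on outcome: serotonin given first at submaximal then at maximal dose after compound preincubation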). The settings on record: Fluo-4 calcium flux, at 10 µM, serotonin added to trigger calcium flux; hits give high values.
Test [14] relates to TRPC4 (mouse), co-expressed with 5HT1a in HEK293. Kind of test: enhancement of serotonin-evoked TRPC4 response – cell-based, second counter screen, HEK293 TRPC4/5HT1a, Fluo-4, counter-screen for TRPC4 potentiator project, confirmation (AID 434979;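 active means signal rise over 3 SD above mean of control wells given weak agonist, in both repeats and first screen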). The note with it: Fluo-4 calcium flux, at 10 µM, serotonin added at its EC20 dose; hits give high values.
Test [15] in a line: nonspecific calcium rise without TRPC4 – cell-based, HEK293 mu-opioid receptor line, counter-screen for TRPC4 activator project, confirmation (AID 449723;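 active means hit in primary screen, with calcium signal over 5 SD above buffer well mean in both duplicates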;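 further: counter screen cells carry the mu-opioid receptor alone and lack TRPC4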). The note with it: HEK293 mu-opioid cells, Fluo-4 calcium fluorescence, at 10 µM; hits give high values.
Test [16] can be described thus: nonspecific potentiation of DAMGO calcium response – cell-based, HEK293 mu-opioid receptor line, counter-screen for TRPC4 allosteric potentiator project, confirmation (AID 449724;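 active means calcium signal rise more than 3 SD above the low-dose agonist control mean, in both duplicate plates and the primary screen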;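 further: HEK293 cells carrying mu-opioid receptor only with no TRPC4 channel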). The note with it: HEK293 mu-opioid receptor cells, Fluo-4 calcium flux, at 10 µM, compound added before EC20 DAMGO stimulus; hits give high values.

For part of these data: Potency and affinity values are given separately. The source made the active and inactive calls.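 How the source made its calls, unless noted: active means earlier screen potentiator hit that boosts the TRPC4 ion channel at some dose, with a dose response; inactive means no potentiation, no dose response, or not a prior hit.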

The source of these data is PubChem BioAssay.

Short transient receptor potential channel 6 (Mus musculus), sequence (Q61143 whole entry, looked up): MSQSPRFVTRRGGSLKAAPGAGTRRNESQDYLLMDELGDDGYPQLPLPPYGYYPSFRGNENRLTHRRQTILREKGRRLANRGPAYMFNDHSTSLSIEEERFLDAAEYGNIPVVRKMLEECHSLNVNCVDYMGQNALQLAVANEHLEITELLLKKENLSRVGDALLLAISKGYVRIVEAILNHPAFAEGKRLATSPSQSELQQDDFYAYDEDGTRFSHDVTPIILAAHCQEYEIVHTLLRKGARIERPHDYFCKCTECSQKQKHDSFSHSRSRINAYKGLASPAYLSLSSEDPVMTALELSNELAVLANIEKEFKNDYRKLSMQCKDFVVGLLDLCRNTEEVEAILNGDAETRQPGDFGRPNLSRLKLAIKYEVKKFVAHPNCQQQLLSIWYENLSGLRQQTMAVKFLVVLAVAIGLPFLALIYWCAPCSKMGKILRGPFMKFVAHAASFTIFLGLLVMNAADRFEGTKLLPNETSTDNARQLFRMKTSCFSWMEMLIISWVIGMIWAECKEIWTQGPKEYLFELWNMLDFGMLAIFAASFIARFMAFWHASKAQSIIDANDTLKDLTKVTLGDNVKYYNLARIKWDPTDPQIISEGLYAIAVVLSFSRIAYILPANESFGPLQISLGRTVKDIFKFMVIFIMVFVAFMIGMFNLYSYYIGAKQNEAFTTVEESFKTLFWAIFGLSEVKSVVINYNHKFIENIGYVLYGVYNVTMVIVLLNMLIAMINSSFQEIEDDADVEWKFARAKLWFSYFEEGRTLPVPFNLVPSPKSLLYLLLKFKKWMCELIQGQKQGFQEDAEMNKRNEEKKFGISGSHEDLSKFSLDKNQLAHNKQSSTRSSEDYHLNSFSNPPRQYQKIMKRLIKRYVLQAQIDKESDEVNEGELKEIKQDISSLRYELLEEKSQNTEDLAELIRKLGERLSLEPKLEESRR
Short transient receptor potential channel 4 (Mus musculus), sequence (Q9QUQ5 whole entry, looked up): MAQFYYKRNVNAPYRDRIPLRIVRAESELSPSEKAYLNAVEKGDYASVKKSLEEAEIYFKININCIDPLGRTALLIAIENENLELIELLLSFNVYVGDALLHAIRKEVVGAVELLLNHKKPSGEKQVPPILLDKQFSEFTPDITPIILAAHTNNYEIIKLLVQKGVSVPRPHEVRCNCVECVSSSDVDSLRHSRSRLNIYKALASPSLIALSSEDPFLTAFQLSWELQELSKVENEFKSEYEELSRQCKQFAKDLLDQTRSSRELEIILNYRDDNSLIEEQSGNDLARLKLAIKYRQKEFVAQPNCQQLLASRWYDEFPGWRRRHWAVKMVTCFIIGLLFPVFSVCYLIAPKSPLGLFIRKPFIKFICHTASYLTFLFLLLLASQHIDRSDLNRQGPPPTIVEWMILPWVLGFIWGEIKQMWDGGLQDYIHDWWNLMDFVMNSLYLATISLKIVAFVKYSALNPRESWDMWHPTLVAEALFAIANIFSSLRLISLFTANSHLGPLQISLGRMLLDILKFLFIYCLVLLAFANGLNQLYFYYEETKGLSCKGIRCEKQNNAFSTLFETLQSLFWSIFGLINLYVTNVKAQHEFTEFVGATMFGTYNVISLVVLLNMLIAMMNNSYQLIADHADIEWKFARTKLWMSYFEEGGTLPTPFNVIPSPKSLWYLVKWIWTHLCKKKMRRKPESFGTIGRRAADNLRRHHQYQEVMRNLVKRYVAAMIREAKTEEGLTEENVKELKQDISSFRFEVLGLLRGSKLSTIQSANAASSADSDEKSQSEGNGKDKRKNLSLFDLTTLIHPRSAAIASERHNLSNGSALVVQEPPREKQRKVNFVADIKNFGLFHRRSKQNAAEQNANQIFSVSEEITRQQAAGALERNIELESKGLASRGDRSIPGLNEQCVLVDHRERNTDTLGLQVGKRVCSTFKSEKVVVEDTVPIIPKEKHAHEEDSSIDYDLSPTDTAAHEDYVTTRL

With `O=C(Nc1ccc(Oc2ccccc2)nc1)C1CCN(Cc2ccccc2)CC1`, the outcome in test [1], in test [2], in [3], in test [4], in [6] and in [7] was inactive. The outcome in test [8], in test [9], in [10], in test [11], in test [12] and in test [14] was inactive. Also, the outcome in test [15] and in test [16] was inactive. Besides, the inhibition is 74% (active) in [5] and 32.6% (active) in [13].

Regarding `CCCCC[n+]1cccc2c3ccccc3ccc21`, the outcome in test [1], in [2], in test [3], in test [4], in test [6] and in test [7] was inactive. Besides, the outcome in test [8], in test [10], in [11], in [12], in test [14] and in [15] was inactive. In addition, the outcome in test [16] was inactive. Further, the figures for the inhibition in test [5], in test [9] and in test [13] were 93% (active), 29% (active) and 28.4% (active), respectively.

In the case of `CN1CCN(c2nc(-c3cccnc3)nc3scc(-c4ccccc4)c23)CC1`, the outcome in [1], in test [2], in test [3], in test [4], in test [5] and in [6] was inactive. The result in test [7], in test [8], in test [9], in [10], in test [11] and in [12] was inactive. Besides, the outcome in [13], in test [14], in test [15] and in test [16] was inactive.

Turning to `Cn1cc(-c2nc3ccccc3[nH]2)c2ccccc21`, the outcome in [1], in test [2], in test [3], in [4], in test [7] and in [8] was inactive. Further, the call in test [10], in test [11], in test [12], in test [14], in test [15] and in test [16] was inactive. Also, the inhibition was 99% (active) in [5], 49% (active) in test [6], 5.5% (active) in test [9] and 41.1% (active) in test [13].

Take `CCOc1ccccc1N(C(=O)c1snc(C(N)=O)c1N)C(C(=O)NCc1ccccc1)c1ccc(O)cc1` (stereo not given): the outcome in test [1], in test [2], in [3], in test [4], in [6] and in test [7] was inactive. Besides, the result in test [8], in [9], in test [10], in test [11], in [12] and in [14] was inactive. For the same molecule, the outcome in test [15] and in test [16] was inactive. The inhibition was 79% (active) in test [5] and 41.9% (active) in [13].

For the molecule `CCCc1noc2c1/C(=N\O)CC(CC(C)SCC)C2` (stereo not given), the result in test [1], in [2], in test [3], in [4], in [6] and in test [7] was inactive. Further, the result in test [8], in test [9], in test [10], in test [11], in [12] and in test [14] was inactive. The result in test [15] and in test [16] was inactive. Besides, the results for the inhibition in test [5] and in test [13] were 92% (active) and 14.8% (active), respectively.

As for `CC(C)(C)NCc1ccccc1OCc1cccs1`, the outcome in [1], in [2], in [3], in test [4], in test [7] and in test [8] was inactive. In addition, the result in [10], in test [11], in test [12], in test [14], in [15] and in test [16] was inactive. For the same molecule, the inhibition in [5] was 95% (active); in [6], 45% (active); in test [9], 15% (active); in test [13], 17.5% (active).

Regarding `O=C(CN1CCCCC1)N=Nc1c(O)[nH]c2ccccc12`, the result in test [1], in test [2], in [3], in test [4], in test [6] and in test [7] was inactive. Moreover, the outcome in test [8], in [9], in [10], in test [11], in [12] and in [14] was inactive. Besides, the outcome in [15] and in [16] was inactive. Further, the inhibition was 80% (active) in [5] and 33.5% (active) in [13].

With `CCN(CC)c1ncnc2scc(C3COc4ccccc4O3)c12` (stereo not given), the result in test [1], in [2], in test [3], in [4], in [6] and in [7] was inactive. The result in test [8], in test [9], in test [10], in test [11], in test [12] and in test [14] was inactive. The outcome in test [15] and in test [16] was inactive. Moreover, the inhibition in test [5] was 86% (active); in test [13] it was 33% (active).

For `O=C(NC1CCCCC1)N1CCN(C(c2ccccc2)c2ccccc2)CC1`, the outcome in [1], in [2], in test [3], in [4], in test [5] and in test [6] was inactive. Further, the outcome in [7], in test [8], in test [9], in test [10], in test [11] and in test [12] was inactive. Also, the result in test [13], in [14], in test [15] and in test [16] was inactive.

For the molecule `C=CCn1cnc2scc(-c3ccc(CC)cc3)c2c1=O`, the result in test [1], in [2], in test [3], in test [4], in [6] and in test [7] was inactive. For the same molecule, the outcome in test [8], in test [9], in [10], in test [11], in test [12] and in test [13] was inactive. Also, the result in [14], in test [15] and in [16] was inactive. Also, the inhibition in test [5] was 57% (active).

For `CCCCn1c(SCC(=O)OCC)nc2c(sc(=S)n2-c2ccccc2OC)c1=O`, the outcome in [1], in test [2], in [3], in [4], in test [6] and in test [7] was inactive. The outcome in test [8], in [9], in test [10], in [11], in test [12] and in [14] was inactive. Besides, the outcome in test [15] and in [16] was inactive. In addition, the inhibition in test [5] is 94% (active); in [13], 14% (active).

Regarding `Cc1ccc2cc(CN(CCN3CCOCC3)C(=O)NCc3ccccc3)c(=O)[nH]c2c1C`, the result in test [1], in test [2], in [3], in test [4], in test [7] and in test [8] was inactive. The molecule was classed as inactive in [9], in test [10], in test [11], in [12], in test [14] and in [15]. For the same molecule, the result in test [16] was inactive. Moreover, the inhibition was 80% (active) in test [5], 42% (active) in [6] and 34% (active) in [13].

Take `Cn1cc(CN2CCCCC2CO)c(-c2ccc(Oc3ccccc3)cc2)n1` (stereo not given): the outcome in test [1], in test [2], in [3], in test [4], in test [7] and in test [8] was inactive. In addition, the outcome in [9], in test [10], in test [11], in [12], in test [14] and in test [15] was inactive. In addition, the result in test [16] was inactive. The inhibition is 86% (active) in test [5], 41% (active) in test [6] and 39.6% (active) in test [13].

Consider `O=C(NCCCN1CCN(c2cccc(Cl)c2)CC1)C1CCC(=O)N1Cc1ccccc1Cl` (stereo not given), for which the result in test [1], in [2], in test [3], in test [4], in test [7] and in test [8] was inactive. The molecule was called inactive in test [9], in test [10], in [11], in test [12], in test [14] and in test [15]. Besides, the outcome in test [16] was inactive. Further, the inhibition in [5] was 90% (active); in test [6], 52% (active); in test [13], 35.9% (active).
